Results published in PubChem BioAssay AID1159580 (chemical genetic matrix, 2015).
About 2,000 (36%) of roughly 5,500 compounds were called active. Roughly 18% stayed inconclusive and do not appear here. No stated cut-off is given here; in the data, active means normalized growth mostly below about 0.91 (no sharp cut-off); inconclusive means no clear call, values can overlap the other calls; inactive means mostly above about 0.92. This is one part of the list.

Test: chemical genetic growth profiling, strain panel (AID 1159580);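 further: tested at 20 µM; growth read once vehicle control cultures reached saturation at 30 °C; 1 = growth at the plate median or of vehicle wells; lower values mean less growth of the strain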
Conditions: S. cerevisiae deletion strains, growth OD

Measured: normalized growth

NCCNC(=O)c1ncsc1-c1cccc(F)c1
inactive: locus YAL013W, strain DEP1, active compounds read low 1.02 | locus YAL040C, strain CLN3, active compounds read low 0.986 | locus YCL061C, strain MRC1 (second series), active compounds read low 0.991 | locus YDR363W, strain ESC2, active compounds read low 1.02 | locus YER002W, strain NOP16, active compounds read low 1 | locus YGR078C, strain PAC10, active compounds read low 0.989 | locus YJR075W, strain HOC1, active compounds read low 1.01 | locus YMR307W, strain GAS1, active compounds read low 1 | locus YNL128W, strain TEP1, active compounds read low 0.99 | locus YNL153C, strain GIM3, active compounds read low 0.983 | locus YNL175C, strain NOP13, active compounds read low 0.984 | locus YNL197C, strain WHI3, active compounds read low 0.989 | locus YNL224C, strain SQS1, active compounds read low 0.996 | locus YOR083W, strain WHI5 (second series), active compounds read low 0.974
